Reference: the supplement of paper PMC3545927
Some of the results follow. How many sequences the whole screen found active is unknown.

B1: HC1946 (peptide)
chain: CAMCTTPCSGAGNASASA
B2: HC2390 (peptide)
chain: CAEVPCHRVSAGNASASA
B3: HC1979 (peptide)
chain: CAEPTTPCSGAGNASASA
B4: HC310 (peptide)
chain: CAWTTQGCNCAGNASASA
B5: HC1788 (peptide)
chain: CAWEMEECSQAGNASASA
B6: HC484 (peptide)
chain: CATRGERCDLAGNASASA
B7: HC2135 (peptide)
chain: CAEHVVCCSMAGNASASA
B8: HC2098 (peptide)
chain: CAVVCCSMSTAGNASASA
B9: HC640 (peptide)
chain: CAWAHNGLRDAGNASASA
B10: FS-101 (peptide)
chain: CATTDRRRRDAGNASASA
B11: FS-432 (peptide)
chain: CAGRPRRRRDAGNASASA
B12: FS-737 (peptide)
chain: CAYGCRRRRDAGNASASA
B13: FS-657 (peptide)
chain: CAGRPRSRKIAGNASASA
B14: FS-346 (peptide)
chain: CALAFRRRRDAGNASASA
B15: HC2420 (peptide)
chain: CAEVPCHRPCAGNASASA
B16: HC1577 (peptide)
chain: CAIMFAPTLWAGNASASA
B17: HC764 (peptide)
chain: CASPVFTDNSAGNASASA
B18: HC320 (peptide)
chain: CAAWDMMMNWAGNASASA
B19: HC1679 (peptide)
chain: CAPEECSQHLAGNASASA
B20: HC846 (peptide)
chain: CAGEIPFYGKAGNASASA
B21: HC1274 (peptide)
chain: CAIEANLLWRAGNASASA
B22: FS-1058 (peptide)
chain: CARAERGPRSAGNASASA
B23: FS-705 (peptide)
chain: CAREYRGQRSAGNASASA
B24: FS-1176 (peptide)
chain: CAVGKRQPRSAGNASASA
B25: FS-745 (peptide)
chain: CAAKARGPRSAGNASASA
B26: FS-1078 (peptide)
chain: CASASRGPRSAGNASASA
B27: HC835 (peptide)
chain: CAATPPGSVTAGNASASA
B28: HC1075 (peptide)
chain: CAFVGAGLAGAGNASASA
B29: HC2047 (peptide)
chain: CAVVCCSFSYAGNASASA
B30: HC605 (peptide)
chain: CATKLLLAVFAGNASASA
B31: HC2566 (peptide)
chain: CASTPCSAHMAGNASASA
B32: HC281 (peptide)
chain: CAAMTPTVATAGNASASA
B33: FS-1574 (peptide)
chain: CATHSIKKRSAGNASASA
B34: FS-184 (peptide)
chain: CAQTSRNTRSAGNASASA
B35: FS-852 (peptide)
chain: CAQTSRSNRFAGNASASA
B36: FS-763 (peptide)
chain: CAERHRQTRSAGNASASA
B37: FS-867 (peptide)
chain: CASASHKKRSAGNASASA
B38: HC1997 (peptide)
chain: CASVCCSMSYAGNASASA
B39: HC2423 (peptide)
chain: CAAREVPCHRAGNASASA
B40: HC363 (peptide)
chain: CAPGAKQNVQAGNASASA
B41: HC569 (peptide)
chain: CASCGGVVLVAGNASASA
B42: FS-582 (peptide)
chain: CACLSRRRRAAGNASASA
B43: FS-1475 (peptide)
chain: CAQLLRRRRAAGNASASA
B44: FS-326 (peptide)
chain: CAFLSRRRRAAGNASASA
B45: FS-798 (peptide)
chain: CAHRSVRRRAAGNASASA
B46: HC1138 (peptide)
chain: CAQLLRRLHQAGNASASA
B47: FS-1613 (peptide)
chain: CASLLRERRAAGNASASA

Molecular target: furin, P09958
Sequence (P09958 whole entry): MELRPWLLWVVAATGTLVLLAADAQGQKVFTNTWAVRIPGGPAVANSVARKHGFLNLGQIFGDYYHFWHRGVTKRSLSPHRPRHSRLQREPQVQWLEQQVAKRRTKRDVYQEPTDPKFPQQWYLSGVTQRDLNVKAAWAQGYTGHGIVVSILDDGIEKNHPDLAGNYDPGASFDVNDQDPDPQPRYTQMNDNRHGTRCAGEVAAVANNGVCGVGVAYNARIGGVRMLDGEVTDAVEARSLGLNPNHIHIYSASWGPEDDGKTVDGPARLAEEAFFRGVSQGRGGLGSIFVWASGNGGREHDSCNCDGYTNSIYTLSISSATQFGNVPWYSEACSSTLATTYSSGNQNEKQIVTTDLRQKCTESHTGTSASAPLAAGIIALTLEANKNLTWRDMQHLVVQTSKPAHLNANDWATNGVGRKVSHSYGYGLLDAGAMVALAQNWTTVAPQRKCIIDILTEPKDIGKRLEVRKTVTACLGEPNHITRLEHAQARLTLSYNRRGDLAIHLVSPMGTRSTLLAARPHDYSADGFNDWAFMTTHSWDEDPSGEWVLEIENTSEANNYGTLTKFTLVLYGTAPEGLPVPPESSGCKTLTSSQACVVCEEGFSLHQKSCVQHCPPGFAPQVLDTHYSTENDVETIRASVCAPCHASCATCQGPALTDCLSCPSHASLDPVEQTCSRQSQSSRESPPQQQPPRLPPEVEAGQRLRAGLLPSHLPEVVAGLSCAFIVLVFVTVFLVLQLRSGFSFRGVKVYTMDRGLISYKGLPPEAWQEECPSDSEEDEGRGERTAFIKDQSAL
Experiment: furin cleavage Z-score vs untreated control; higher = more cleavage, active = 3.5 or more, inactive = 1 or less, 8 variable residues between constant flanks
Method in brief: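 Reactions of 0.01 ml ran for 7.5, 15 or 30 min in 50 mM HEPES pH 7.5 with CaCl2 and NaCl, at 1:10 enzyme:substrate. In them, purified furin acted on bead-held 8-mer peptides fused to a cDNA oligonucleotide. The cleavage Z-score was obtained by lowess-adjusting log sequencing counts of released DNA against furin-free reactions and scaling by median absolute deviation.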

Sequence	furin cleavage Z-score (7.5 min)	furin cleavage Z-score (15 min)	furin cleavage Z-score (30 min)
B1	0.117 (inactive)	1.58	0.427 (inactive)
B2	2.12	0.773 (inactive)	2
B3	-1.55 (inactive)	-0.645 (inactive)	-0.627 (inactive)
B4	0.795 (inactive)	-2.96 (inactive)	-0.152 (inactive)
B5	1.14	0.864 (inactive)	-0.48 (inactive)
B6	-0.0552 (inactive)	1.25	1.03
B7	0.471 (inactive)	-0.688 (inactive)	1.47
B8	0.887 (inactive)	-0.156 (inactive)	0.445 (inactive)
B9	0.594 (inactive)	0.97 (inactive)	-0.0784 (inactive)
B10	9.9 (active)	8.9 (active)	5.67 (active)
B11	11.8 (active)	13.5 (active)	9.18 (active)
B12	9.65 (active)	10.6 (active)	8.47 (active)
B13	-0.514 (inactive)	-1.38 (inactive)	0.291 (inactive)
B14	7.62 (active)	8.27 (active)	6.14 (active)
B15	0.0318 (inactive)	0.651 (inactive)	0.47 (inactive)
B16	-1.61 (inactive)	-2.05 (inactive)	0.617 (inactive)
B17	-0.427 (inactive)	0.197 (inactive)	-1.76 (inactive)
B18	1.05	0.73 (inactive)	-0.468 (inactive)
B19	1.99	1.43	0.965 (inactive)
B20	1.57	-1.54 (inactive)	-0.341 (inactive)
B21	0.45 (inactive)	0.419 (inactive)	0.862 (inactive)
B22	3.99 (active)	4.52 (active)	4.09 (active)
B23	-0.292 (inactive)	2.01	0.594 (inactive)
B24	10.8 (active)	10.9 (active)	8.62 (active)

Sequence	furin cleavage Z-score (7.5 min)	furin cleavage Z-score (15 min)	furin cleavage Z-score (30 min)
B25	11 (active)	9.83 (active)	7.42 (active)
B26	4.05 (active)	4.67 (active)	4.87 (active)
B27	-1.05 (inactive)	-0.0418 (inactive)	-0.602 (inactive)
B28	-0.934 (inactive)	-0.739 (inactive)	-0.847 (inactive)
B29	0.639 (inactive)	-0.617 (inactive)	-0.397 (inactive)
B30	1.92	3.24	0.635 (inactive)
B31	-0.903 (inactive)	0.0563 (inactive)	1.83
B32	0.668 (inactive)	1.6	-0.149 (inactive)
B33	8.84 (active)	7.91 (active)	7.4 (active)
B34	9.04 (active)	11.5 (active)	9.02 (active)
B35	0.217 (inactive)	-0.984 (inactive)	0.464 (inactive)
B36	6.53 (active)	6.61 (active)	4.64 (active)
B37	3	2.31	3.6 (active)
B38	-0.28 (inactive)	-0.316 (inactive)	-0.657 (inactive)
B39	0.147 (inactive)	1.34	1.67
B40	-0.22 (inactive)	-0.957 (inactive)	-0.643 (inactive)
B41	-1.44 (inactive)	-0.138 (inactive)	-1.42 (inactive)
B42	9.75 (active)	10.1 (active)	8.23 (active)
B43	5.21 (active)	3.72 (active)	3.69 (active)
B44	8.63 (active)	7.91 (active)	6.71 (active)
B45	4.59 (active)	5.95 (active)	5.68 (active)
B46	-0.809 (inactive)	0.744 (inactive)	0.327 (inactive)
B47	-0.33 (inactive)	1.11	0.57 (inactive)
